From PubChem BioAssay AID2685 (National Center for Advancing Translational Sciences (NCATS), 2010)
The campaign covered roughly 320,000 compounds. About 2,100 (0.66%) were called active. About 53% were inconclusive and are not listed. The call rests on the fitted dose curve; in most records, active means well fitted inhibition curve with a large enough effect in the signal ratio, with a control signal flat (not every such curve was filed as active); inconclusive means small, poorly fitted or top-dose-only effect, or effect the other way, or a change in a side signal; inactive means flat fitted curve, though single readings scatter; the % refers to the signal ratio. The sample as a whole holds a higher share of actives than the screen did.

assay: qHTS Assay for Lipid Storage Modulators in Drosophila S3 Cells; details: BODIPY lipid droplet fluorescence, 18-24 h, cells fed with added oleic acid; cell number change: measured here: cell count max response; series mostly up to 46.1 µM; lipid storage change, negative = inhibition: at the top concentration;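 on cell number change: cells counted by Cell Tracker Red CMTPX staining in the red channel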; on lipid storage change, negative = inhibition: on the % scale 0 is the no-effect control and ±100 the full control effect
From the text: NIH Molecular Libraries Probe Production Centers Network [MLPCN] NIH Chemical Genomics Center [NCGC] MLPCN Grant: 1 R03 MH085686-01 Assay Submitter (PI): Beller, Mathias; Max-Planck-Institut fur Biophysikalische Chemie NCGC Assay Overview: Storing lipids as a reservoir for energy or the anabolism of elementary metabolites is a common feature of probably all cells and is conserved from bacteria to humans. The universal cellular lipid storage organelle is the so-called lipid storage droplet (LD). Although ubiquitous, LDs share a simple structure composed of a hydrophobic core that harbors the storage lipids, which is shielded by a droplet-specific phospholipid monolayer to which proteins are attached. The current model of LD biogenesis involves an incorporation of the lipid core into the membrane leaflets of the endoplasmic reticulum (ER) followed by a subsequent budding-like maturation of a LD, which ultimately pinches off. Once released, LD volume can increase by localized lipogenesis or fusion of existing droplet. Storage lipids are re-mobilized enzymatically by lipase activity. Lipase regulation in the adipocyte is heavily studied and involves multiple components including catecholamine signaling, the LD-associated proteins Perilipin and comparative gene identification (CGI-58) and at least two lipases named hormone sensitive lipase (HSL) and adipocyte triglyceride lipase (ATGL). LD regulation outside of the adipocyte is poorly understood and only few components are known. However, there is an urgent need to learn more about ectopic fat depots as mislocalized storage of lipids, for example in the liver or muscle, is an eminent health problem associated with insulin resistance or the metabolic syndrome. We developed a laser-scanning cytometer assay to enable 1,536-well screening and combined the results of the small molecules screen with an RNAi database based on lipid storage.
Triacsin C (Sigma-Aldrich T-4540), an inhibitor of long-chain fatty acyl CoA synthetase that blocks synthesis of triglycerides, was used as a positive control for lipid under-storage. A total of 23 nL of compound solution of different concentrations were transferred to the assay plates using a Kalypsys pin tool equipped with a 1,536-pin array containing 10-nL slotted pins (FP1S10, 0.457-mm diameter, 50.8 mm long; V&P Scientific). One microliter of oleic acid (400 uM) was added, and the plate was lidded with stainless steel rubber gasket lined lids containing pinholes. […] Fluorescence was detected by excitation of the fluorophores with a 488-nm laser on an Acumen Explorer (TTP Lab Tech). The total intensity in channel 2 (500-530 nm) reflected lipid droplet accumulation. Cells were detected using channel 3 (575-640 nm) with 5-um width and 100-um depth filters. The ratio of the number of objects in PMT channel 2 over the number of objects in PMT channel 3 was also calculated. Percent activity was computed relative to an internal control (100% inhibited lipid droplet deposition due to the presence of 20 uM Triacsin C), which was added to 32 wells/plate.
Potency means the concentration at half of the fitted maximal effect.

SMILES | outcome | cell number change [%] | Potency | lipid storage change, negative = inhibition
Cn1c(=O)c2c(nc(NCc3ccco3)n2CCc2ccccc2)n(C)c1=O | – | -22.9 | 11.6 µM (active) | –
COc1ccc(NC(C)=O)cc1S(=O)(=O)Nc1ccc(OCc2ccccc2)cc1 | inactive | -6.41 | – | –
COc1ccc2[nH]cc(CCNC(=O)Cc3ccc(F)cc3)c2c1 | – | – | – | 20.2% (inactive)
CCCCn1c(SCC(=O)NCc2ccco2)nnc1-c1ccco1 | – | -17 | – | -2.67% (inactive)
CCN(CC)c1nc2n(c(=O)n1)CCN2CC | – | 14.9 | 5.17 µM (active) | –
CCOC(=O)c1c(-c2ccc(C)cc2)csc1NC(=O)/C(C#N)=C/c1ccc(O)c(OC)c1 | – | -27.7 | 23.1 µM (active) | –
CN=C1S/C(=C\c2ccc(N3CCCC3)c(F)c2)C(=O)N1C | – | 2.34 | – | 4.4% [at 9.22 µM] (inactive)
O=S(=O)(c1cccc2cccnc12)N(CCO)CCO | – | -16.7 | – | -7.46% (inactive)
CCN(CC)CCCN1C(=O)C(O)=C(C(=O)c2sc(C)nc2C)C1c1ccc(C)o1 (configuration not stated) | – | 0.178 | – | 0.201% (inactive)
Cc1cc(C)n2nc(C(=O)OCC(=O)Nc3ccc(F)cc3F)nc2n1 | – | 11.7 | – | 6.42% (inactive)
CCOC(=O)c1ccccc1OC(=O)CS(=O)c1ccccc1[N+](=O)[O-] (configuration not stated) | inactive | -21.3 | – | –
O=C1CCCC(=O)N1c1ccc(N2CCN(c3ccccc3)CC2)c([N+](=O)[O-])c1 | – | -1.18 | – | 6.96% (inactive)
CCc1ccc(NC(=O)NCC2CCN(Cc3cccc(Cl)c3)CC2)cc1 | – | -23.4 | – | -2.08% (inactive)
COc1ccccc1NC(=O)NCCN1CCCCC1 | – | 6.08 | – | -2.26% (inactive)
Cc1ccn2cc(-c3cccc(S(=O)(=O)N4CC(C)OC(C)C4)c3)nc2c1 (configuration not stated) | – | 5.5 | – | -2.61% (inactive)
O=C(N/N=C/C=C/c1ccc([N+](=O)[O-])cc1)C1COc2ccccc2O1 (configuration not stated) | – | -22.4 | – | 1.32% (inactive)
COc1ccc(OC)c(NC(=O)CCN2CCCCC2)c1 | – | -3.94 | – | -44.8% (inactive)
CCC(C(=O)NCc1ccco1)N(C(=O)CNS(=O)(=O)c1ccccc1)c1ccc(F)cc1 (configuration not stated) | inactive | -3.04 | – | –
O=C(CC1C(=O)NCCN1Cc1cccc(C(F)(F)F)c1)NC1CCCCCC1 (configuration not stated) | – | 13.5 | 5.17 µM (active) | –
COc1ccc(S(=O)(=O)N(C)c2ccc(C(=O)N3CCCCC3)cc2)cc1OC | – | 2.05 | – | 6.04% (inactive)
COc1cc(NC(=O)c2ccc([N+](=O)[O-])o2)ccc1NC(=O)c1ccco1 | – | -26.2 | 8.2 µM (active) | –
CCOc1ccc(/C=N/n2c(SC)nnc(C(C)(C)C)c2=O)cc1 | – | -13.9 | – | 3.3% (inactive)
COc1ccc(OC)c(S(=O)(=O)N2CCCC(C(=O)N3CCC(C(N)=O)CC3)C2)c1 (configuration not stated) | inactive | – | – | –
CCc1cccc(NS(=O)(=O)c2ccc(-n3cccn3)cc2)c1 | – | 18.7 | – | 12.6% (inactive)

SMILES | outcome | cell number change [%] | Potency | lipid storage change, negative = inhibition
CCCn1c(-c2cc(OC)c(OC)c(OC)c2)nc2c1c(=O)[nH]c(=O)n2Cc1ccccc1 | – | – | 0.651 µM (active) | –
Cn1ccs/c1=N\S(=O)(=O)c1ccc(Br)cc1 | – | – | – | -1.49% (inactive)
COc1ccc(C(c2c(NC(=O)c3ccco3)sc(C)c2C)N2CCOCC2)cc1OC (configuration not stated) | – | -1.23 | – | 8.2% (inactive)
Cc1cccc(NC(=S)N(CCc2ccncc2)C(C)C)c1C | inactive | -1.71 | – | –
Cc1ccc(S(=O)(=O)NNC2=NS(=O)(=O)c3ccccc32)c(C)c1 | inactive | -0.377 | – | –
COCCCn1c(C(=O)NCCN2CCOCC2)cc2c(=O)n3ccccc3nc21 | – | 5.41 | 1.84 µM (active) | –
O=C(/C=C\c1ccc2c(c1)OCO2)CC1(O)C(=O)Nc2ccccc21 (configuration not stated) | – | 10.9 | – | 4.36% (inactive)
CCc1c(C)nc(N)n2c(SCC(=O)NC3CCCCC3)nnc12 | – | 19.2 | 1.3 µM (active) | –
Cn1cc(/C=C/C(=O)N2CCCC(C(=O)c3cccc4ccccc34)C2)cn1 (configuration not stated) | – | 8.66 | – | -4.39% (inactive)
CCN(CC)C(=O)CSc1nnc(-c2ccco2)n1Cc1ccco1 | – | -5.34 | – | 13.9% (inactive)
CCN1CCN(Cc2ccc(NC(=O)c3ccc(C)c(NC(=O)c4c[nH]c5cc(C(F)(F)F)ccc5c4=O)c3)cc2C(F)(F)F)CC1 | – | -28.9 | 10.3 µM (active) | –
C=CCN(Cc1nc(-c2ccccc2)no1)C(=O)c1ccoc1C | – | 33.5 | – | -4.28% (inactive)
CC(C)COc1ccc(C/C(N)=N/n2cnnc2)cc1 | – | -24.2 | 20.6 µM (active) | –
CCOC(=O)CSc1nc(Cc2ccccc2)nc2ccccc12 | – | – | – | 0.223% (inactive)
COCCn1c(Cc2ccccc2)nnc1SCC(=O)Nc1cc(C)on1 | – | – | – | -1.8% (inactive)
O=C(NC1=NCCS1)c1ccccc1Cl | – | -14.3 | – | 16.7% (inactive)
CCOc1ccc(N(CC(=O)NC2CC3CCC2C3)S(=O)(=O)c2ccccc2)cc1 (configuration not stated) | inactive | 16.1 | – | –
Cc1nc(Cl)sc1C(=O)Nc1ccc(C(F)(F)F)cc1 | – | -0.73 | 1.64 µM (active) | –
OC1(CN2CCOCC2)C2CN3CCN(C2)CC1(c1ccccc1)C3 (configuration not stated) | – | 10 | – | 5.96% (inactive)
COc1ccc(N2C(=O)CC(Sc3nc(C)cc(C)n3)C2=O)cc1OC (configuration not stated) | inactive | 22 | – | –
CCOC(=O)C1=C(C)NC2=C(C(=O)c3ccccc32)C1c1ccc([N+](=O)[O-])o1 (configuration not stated) | inactive | 12.6 | – | –
Cc1cccc(NC(=O)c2cc(Cl)ccc2[N+](=O)[O-])c1 | – | – | – | 4.85% (inactive)
Cc1ccc(-n2c(SCC(=O)O)nc3sc4c(c3c2=O)CCCC4)cc1 | – | 9.08 | – | 6.87% (inactive)
